Laboratory results reported in the antibiotic and cytotoxicity screens of Wong et al. (2023).
About 3,300 (8.5%) of roughly 39,000 compounds were called active. This is one part of a sample in which actives are shown more often than they occur.

Tested on: HepG2
Assay: cytotoxicity call (relative viability < 0.9)
Conditions: 10 µM

SMILES	cytotoxicity call
C[C@H]1CN([C@@H](C)CO)C(=O)c2cc(NC(=O)Nc3ccc(C(F)(F)F)cc3)ccc2O[C@H]1CN(C)Cc1ccncc1	inactive
CC(=O)Nc1c(C)[nH]c2ncnn2c1=O	active
NC(=O)c1ccc[n+](CC(=O)N2CCCCC2)c1	inactive
CO[C@@H]1CN(C)C(=O)c2ccc(NC(=O)Nc3ccccc3F)cc2OC[C@H](C)N(Cc2ccccc2C(=O)O)C[C@H]1C	inactive
CO[C@H]1CN(C)C(=O)c2cc(NC(=O)Nc3ccc(Cl)cc3)ccc2OC[C@@H](C)N(C(=O)Nc2c(C)noc2C)C[C@@H]1C	inactive
Cc1ccc2nc(Nc3ccccc3)nc(-c3ccccc3)c2c1	inactive
COc1ccc(CNC(=O)C[C@H]2C[C@H]3c4cc(NS(=O)(=O)c5ccc(F)cc5)ccc4O[C@H]3[C@H](CO)O2)cc1	inactive
O[C@@H](Cc1ccccc1)[C@@H](/C=C/C1CC1)N(CC#Cc1ccccc1)Cc1ccccc1Br	inactive
COc1ccc(S(=O)(=O)N(C)C[C@@H]2Oc3c(NC(=O)c4cnccn4)cccc3C(=O)N([C@@H](C)CO)C[C@H]2C)cc1	inactive
C[C@H](CO)N1C[C@H](C)[C@H](CN(C)C(=O)Nc2ccc(F)cc2)Oc2c(NC(=O)Nc3cccc4ccccc34)cccc2C1=O	active
NCc1cccc2nsnc12	inactive
Cc1cn(CCC#N)c2ccccc12	inactive
C[C@@H]1CN([C@@H](C)CO)C(=O)c2cc(NS(=O)(=O)c3cn(C)cn3)ccc2O[C@@H](C)CCCCO[C@@H]1CN(C)S(=O)(=O)c1cn(C)cn1	inactive
C[C@@H]1CCCCO[C@H](CN(C)S(=O)(=O)c2ccccc2)[C@H](C)CN([C@H](C)CO)C(=O)c2cc(NC(=O)Nc3ccccc3)ccc2O1	inactive
C[C@@H]1CN([C@@H](C)CO)C(=O)c2cccc(NC(=O)Nc3ccc(C(F)(F)F)cc3)c2O[C@H]1CN(C)C(=O)Nc1cccc2ccccc12	active
C[C@@H]1CN([C@@H](C)CO)C(=O)c2cc(C#Cc3ccccc3F)cnc2O[C@H]1CN(C)C(=O)Cc1ccncc1	inactive
C[C@@H]1ON(c2ccc(C(=O)OC(C)(C)C)cc2)[C@H](c2ccc(O)cc2)[C@H]1C(=O)N1C(=O)OC[C@H]1Cc1ccccc1	inactive
C[C@H]1CN([C@@H](C)CO)C(=O)Cc2cc(NS(=O)(=O)c3ccc(F)cc3)ccc2O[C@H]1CN(C)S(=O)(=O)c1cccs1	inactive
CCCNC(=O)N1C[C@]2(CN(C2)S(=O)(=O)c2ccccc2)c2c(n(c3cc(ccc23)OC)C)[C@H]1CO	active
CNC(=O)C[C@H]1CC[C@@H]2[C@H](COc3ccc(NC(=O)c4ccc(C(F)(F)F)cc4)cc3C(=O)N2C)O1	inactive
O=C(C[C@@H]1C[C@H]2c3cc(NC(=O)NC4CCCC4)ccc3O[C@H]2[C@H](CO)O1)NCCN1CCCCC1	inactive
C[C@@H]1CCCCO[C@H](CN(C)Cc2ccc(C(F)(F)F)cc2)[C@@H](C)CN([C@@H](C)CO)C(=O)c2cc(NS(=O)(=O)c3ccccc3)ccc2O1	inactive

SMILES	cytotoxicity call
C[C@H]1CN([C@@H](C)CO)C(=O)Cc2cc(NS(=O)(=O)c3ccc(Cl)cc3)ccc2O[C@H]1CN(C)Cc1ccc(Cl)c(Cl)c1	active
C[C@@H]1CN([C@H](C)CO)C(=O)c2cc(NC(=O)Nc3ccc(C(F)(F)F)cc3)ccc2O[C@@H](C)CCCCO[C@@H]1CN(C)CC1CCCCC1	active
Cc1ccc(S(=O)(=O)Nc2ccc3c(c2)C(=O)N([C@H](C)CO)C[C@@H](C)[C@H](CN(C)Cc2ccc4c(c2)OCO4)OCCCC[C@H](C)O3)cc1	active
CCc1nn(CCCN2CCN(c3cccc(Cl)c3)CC2)c(=O)n1CCOc1ccccc1	active
C[C@@H]1CCCCO[C@@H](CN(C)C(=O)CCC(F)(F)F)[C@H](C)CN([C@@H](C)CO)C(=O)c2cc(NC(=O)Cc3ccccc3)ccc2O1	inactive
O=C(C[C@@H]1CC[C@@H]2[C@H](COC[C@H](O)CN2S(=O)(=O)c2ccc(Cl)cc2)O1)NCCN1CCCCC1	inactive
CC(C)NC(=O)N(C)C[C@H]1Oc2c(NC(=O)C3CCCCC3)cccc2C(=O)N([C@H](C)CO)C[C@@H]1C	inactive
CCC(=O)N(C)C[C@@H]1Oc2ncc(C#C[C@@H](C)O)cc2C(=O)N([C@H](C)CO)C[C@@H]1C	inactive
CSc1ccc(-c2nnn(CC(N)=O)n2)cc1	inactive
COc1ccc(NC(=O)Nc2cccc3c2O[C@@H](CN(C)Cc2ccc(C(=O)Nc4ccccc4N)cc2)[C@H](C)CN([C@H](C)CO)C3=O)cc1	inactive
C[C@H](CO)N1C[C@H](C)[C@H](CN(C)S(=O)(=O)c2ccccc2)OCCCC[C@H](C)Oc2ccc(NC(=O)Nc3ccc(C(F)(F)F)cc3)cc2C1=O	inactive
O=c1ccn([C@@H]2O[C@H](CO)[C@@H](O)[C@H]2O)c(=O)[nH]1	inactive
C[C@@H]1CCCCO[C@@H](CN(C)C(=O)Nc2cccc3ccccc23)[C@@H](C)CN([C@@H](C)CO)C(=O)c2cc(NC(=O)Nc3ccc(C(F)(F)F)cc3)ccc2O1	inactive
CC(C)NC(=O)Nc1ccc2c(c1)CC(=O)N([C@@H](C)CO)C[C@@H](C)[C@H](CN(C)S(=O)(=O)c1cn(C)cn1)O2	inactive
Cc1ccc(S(=O)(=O)Nc2cccc3c2O[C@@H](CN(C)C(=O)Nc2cccc4ccccc24)[C@H](C)CN([C@@H](C)CO)C3=O)cc1	inactive
CCOC(=O)c1c(CN2CCN(CCOCCO)CC2)n(-c2ccccc2)c2cc(Br)c(O)cc12	active
C[C@@H]1CN([C@H](C)CO)C(=O)c2cc(NC(=O)Nc3ccc(C(F)(F)F)cc3)ccc2O[C@H]1CN(C)C(=O)Nc1ccc(F)cc1	inactive
Cc1ccc(S[C@]2(C(=O)NCCCN(C)C)CC(=O)N(Cc3ccccc3C(F)(F)F)[C@@H]2c2ccc(CO)cc2)cc1	inactive
C[C@H]1CN([C@@H](C)CO)S(=O)(=O)c2ccc(C#CC3CC3)cc2O[C@@H]1CN(C)Cc1ccccc1F	inactive
Cc1ccc(S(=O)(=O)Nc2ccc3c(c2)CC(=O)N([C@H](C)CO)C[C@H](C)[C@@H](CN(C)Cc2ccc(-c4ccccc4)cc2)O3)cc1	active
O=C(Nc1ccc(C(F)(F)F)cc1)Nc1ccc2c(c1)[C@@H]1C[C@H](CC(=O)N3CCc4ccccc4C3)O[C@@H](CO)[C@@H]1O2	inactive
COc1ccc(CN(C)C[C@H]2Oc3c(NS(C)(=O)=O)cccc3C(=O)N([C@@H](C)CO)C[C@H]2C)cc1	inactive

SMILES	cytotoxicity call
Cc1noc(C)c1S(=O)(=O)Nc1ccc2c(c1)CC(=O)N([C@@H](C)CO)C[C@@H](C)[C@H](CN(C)Cc1ccccc1)O2	inactive
O=C(C[C@H]1C[C@H]2c3cc(NS(=O)(=O)c4ccc(F)cc4)ccc3O[C@H]2[C@H](CO)O1)NCc1cccc(F)c1	inactive
C[C@@H]1CN([C@H](C)CO)C(=O)c2cc(NC(=O)CCC(F)(F)F)ccc2O[C@@H]1CN(C)C(=O)Nc1ccc(C(F)(F)F)cc1	inactive
COCC(=O)N1CC[C@]2(CC1)CN(Cc1cccc(c1)OC)[C@@H](CO)c1c2c2ccc(cc2n1C)OC	inactive
O=C(N[C@@H](c1ccc(-c2ccccc2)cc1)c1cnccn1)C1CCN(Cc2ccc(Oc3ccccc3)cc2)CC1	active
Cn1c(=O)c(F)c(Nc2ccc(I)cc2F)c2c(=O)n(C[C@@H](O)CO)cnc21	active
CN(C)CCN(Cc1ccccc1)c1ccccn1.O=C(O)CC(O)(CC(=O)O)C(=O)O	active
COc1c2ccoc2cc2oc(C)cc(=O)c12	inactive
CCCN(C)C[C@@H]1OCCCC[C@@H](C)Oc2ccc(NC(=O)Nc3c(C)noc3C)cc2C(=O)N([C@H](C)CO)C[C@@H]1C	inactive
C[C@@H]1CN([C@@H](C)CO)C(=O)Cc2cc(NS(=O)(=O)c3cccs3)ccc2O[C@H]1CN(C)Cc1ccc(Cl)c(Cl)c1	inactive
C[C@@H]1CN([C@H](C)CO)C(=O)c2cc(NC(=O)Cc3ccccc3)ccc2O[C@H]1CN(C)Cc1ccc(C(F)(F)F)cc1	inactive
COc1cc2c(cc1O)[C@H](c1ccc(CN3CCCC3)cc1)N(Cc1cc3c(cc1Br)OCO3)CC2	inactive
O=C(N[C@@H](c1ccc(-c2ccccc2)cc1)c1cnccn1)C1CCN(Cc2cccc(C(F)(F)F)c2)CC1	inactive
C[C@@H]1CCCCO[C@H](CN(C)Cc2ccncc2)[C@H](C)CN([C@@H](C)CO)C(=O)c2cc(NC(=O)Nc3ccc4c(c3)OCO4)ccc2O1	inactive
C[C@@H]1CN([C@@H](C)CO)S(=O)(=O)c2ccc(C#C[C@@H](C)O)cc2O[C@@H]1CN(C)C(=O)c1ccccc1	inactive
Cc1ccc(S(=O)(=O)Nc2ccc3c(c2)CC(=O)N([C@H](C)CO)C[C@H](C)[C@H](CN(C)S(=O)(=O)c2cccs2)O3)cc1	inactive
C[C@@H]1CN([C@H](C)CO)S(=O)(=O)c2ccc(-c3cccc(C(=O)N(C)C)c3)cc2O[C@@H]1CN(C)C(=O)Cc1ccccn1	inactive
C[C@H]1CN([C@@H](C)CO)C(=O)Cc2cc(NC(=O)NC3CCCCC3)ccc2O[C@H]1CN(C)C(=O)Nc1ccc(C(F)(F)F)cc1	inactive
C[C@@H]1CCCCO[C@@H](CN(C)C)[C@H](C)CN([C@H](C)CO)C(=O)c2cc(NC(=O)CCCCCC(=O)Nc3ccccc3N)ccc2O1	inactive
O=C(C[C@@H]1CC[C@H]2[C@@H](COC[C@H](O)CN2CC2CCOCC2)O1)N1CCOCC1	inactive
